# Source: PubChem BioAssay
# Sampled rows, rich in hits. Any-hit rate of the full collection: about 27%.
# CYP2C19 activ = increases human CYP2C19 enzyme activity | activation factor at 5 µM | recombinant CYP2C19, luciferin-H EGE luminescence; active compounds read high; 0 = fully inhibited enzyme, 1 = untreated enzyme | 96,000 tested, under 10 active;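 active means activation factor of at least 2 at 5 µM in the primary screen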
# CYP2C19 inhib = blocks human cytochrome P450 2C19. AID 778. P33261. inhibition, % at 5 µM. 96,000 tested, 21% active. CYP2C19 Supersomes, luciferin-H EGE luminescence, 30 min;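 active means CYP2C19 inhibition above a set limit at 5 µM in the primary screen, cut at about 50% in these data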
# CYP2C9 inhib = inhibitors of human CYP2C9 | CYP2C9 Supersomes, luciferin-H conversion, luminescence | inhibition, % at 5 µM | 96,000 tested, 20% active;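 active means blocking of liver enzyme CYP2C9 beyond about 50% at 5 µM, limit read from the data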
# CYP2C9 activ = CYP2C9 (human) activation; AID 1024; recombinant CYP2C9, luciferin-H conversion, luminescence; active compounds read high; factor 1 = untreated enzyme, 0 = blocked; 96,000 tested, 1.4% active; activation factor at 5 µM; P11712;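 active means activation factor of 2 or more for CYP2C9 at a 5 µM dose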
# sEH inh = blocks human soluble epoxide hydrolase activity. P34913. recombinant human sEH enzymatic activity assay. inhibition, % at 2 µM. 91,000 tested, 0.34% active. AID 707; in the data active means inhibition above about 80%
# Target sequence (P34913 whole entry, looked up): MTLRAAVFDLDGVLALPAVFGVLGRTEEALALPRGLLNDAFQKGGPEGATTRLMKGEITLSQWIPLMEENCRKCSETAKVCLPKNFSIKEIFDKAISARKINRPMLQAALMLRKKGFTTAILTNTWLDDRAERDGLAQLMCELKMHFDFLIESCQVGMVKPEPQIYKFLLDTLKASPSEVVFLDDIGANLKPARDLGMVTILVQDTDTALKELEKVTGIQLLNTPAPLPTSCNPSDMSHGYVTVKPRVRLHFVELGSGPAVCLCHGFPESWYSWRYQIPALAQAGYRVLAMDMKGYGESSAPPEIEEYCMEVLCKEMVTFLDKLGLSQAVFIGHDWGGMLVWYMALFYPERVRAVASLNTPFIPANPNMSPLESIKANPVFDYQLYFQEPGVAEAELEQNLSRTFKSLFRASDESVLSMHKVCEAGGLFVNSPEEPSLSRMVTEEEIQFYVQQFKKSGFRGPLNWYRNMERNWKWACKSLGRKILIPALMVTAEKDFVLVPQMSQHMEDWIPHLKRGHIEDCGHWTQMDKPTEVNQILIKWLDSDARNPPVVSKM
# sEH act = soluble epoxide hydrolase (human) activation | P34913 | purified human sEH enzymatic activity, activator screen | activation, % at 2 µM | 91,000 tested, 0.04% active | AID 717; in the data active means activation above about 37%
# Numbers stand for hits; i = inactive; nt = no result given.
SMILES,CYP2C19 activ,CYP2C19 inhib,CYP2C9 inhib,CYP2C9 activ,sEH inh,sEH act
CCCCOc1ccc(C(=O)Oc2ccc(C)nc2)cc1,i,i,54.9,i,i,i
C=CCc1c(C)nc(SC)nc1Nc1ccc(C(=O)O)cc1,i,i,i,i,i,i
N#C[C@H]1[C@H](c2ccccc2)[C@](C#N)(C(=O)c2ccccc2)[C@@H]2C=Cc3ccccc3N21,i,i,i,i,i,i
N#CCC(=O)NN=C1CCCCCCCCCCC1,i,i,i,i,i,i
COc1ccc(C(=O)N2CCN(c3ccc(C)cc3)CC2)cc1OC,i,i,i,i,i,i
CC(=O)NCCNC(=O)CCNC(=O)c1ccc(Cl)cc1,i,i,i,i,i,i
CCCc1cc(C(=O)NCc2ccc(OC)cc2)no1,i,65,i,i,i,i
CCC(=O)Nc1ccc2oc(-c3cccc(C)c3)nc2c1,i,83,i,i,i,i
O=C(c1cccc(C(=O)N2CCN(c3ccccc3)CC2)c1)N1CCN(c2ccccc2)CC1,i,i,i,i,i,i
Nc1cc(-c2ccc(Br)cc2)nn1S(=O)(=O)c1cccc2nsnc12,i,96,89,i,nt,nt
CCC(=NCc1ccccc1)C1=C(O)C(C(=O)OC)C(C)(C)CC1=O (stereo not given),i,97.1,86.3,i,i,i
O=C(c1cccc(-c2nnc(-c3ccccc3)o2)c1)N1CCCCCC1,i,i,i,i,i,i
CNC(=O)CSc1nc(N)c2c3c(sc2n1)CCC3,i,i,i,i,i,i
O=C(COC(=O)Cn1c(C(F)(F)F)nc2ccccc21)Nc1ccc2c(c1)OCCO2,i,i,i,i,i,i
Cc1ccccc1C(=O)NC1CCN(Cc2nnnn2CCc2ccccc2)CC1,i,i,i,i,i,i
Cc1ccc(C)n1-c1ncn[nH]1,i,i,i,i,i,i
Cc1ccccc1-n1c(=O)cc(N2CCN(C(=O)c3ccco3)CC2)[nH]c1=O,nt,nt,nt,nt,i,i
O=C(Nc1c(Cl)cc(Cl)cc1-c1nc2ccccc2s1)c1ccc(Br)o1,i,i,55.3,i,i,i
CCOc1ccc(C(=O)NCc2ccco2)cc1,i,66,i,i,nt,nt
COc1ccc(C(=O)c2ccccc2Cl)cc1,i,81,i,2.5,i,i
CN(C(=O)c1ccncc1)C1CC(C)(C)N(O)C(C)(C)C1,i,96.1,i,i,i,i
O=C(CN(CCc1ccccc1)C(=O)CNS(=O)(=O)c1ccc(F)cc1)NCc1ccco1,i,73,i,i,i,i
O=C(Nc1ccc(Cl)c(Cl)c1)N1CCSC1c1ccco1 (stereo not given),i,i,59.1,i,i,i
CCOc1ccccc1NC(=O)c1cc(Cl)ccc1NC(=O)c1ccco1,i,i,i,i,i,i
CN1CCc2nc(NC(=O)c3cccc(S(=O)(=O)N4CCc5ccccc54)c3)sc2C1,i,i,i,i,i,i
SMILES,CYP2C19 activ,CYP2C19 inhib,CYP2C9 inhib,CYP2C9 activ,sEH inh,sEH act
C/C(=N\OC(=O)c1ccccc1F)c1nccs1,i,i,i,i,i,i
CCOC(=O)c1ccc(N2C(=O)C(O)=C(C(C)=O)C2c2ccc(O)c(OC)c2)cc1 (stereo not given),i,i,81,i,nt,nt
Cc1cc(Br)ccc1NC(=O)CN1C(=O)CCC1=O,i,i,i,i,i,i
Cc1ccc(NC(=O)C2C(c3ccccc3)C2(Cl)Cl)c(C)c1 (stereo not given),i,97,52,i,i,i
Clc1ccccc1-c1nnn(Cc2ccc(-c3nn[nH]n3)cc2)n1,i,68,86,i,i,i
COc1cccc(C(C(=O)Nc2ccc(F)cc2)N(C(=O)Cn2nnc3ccccc32)C2CC2)c1 (stereo not given),i,i,i,i,i,i
COc1ccccc1N1C(=O)CC(N2CCc3ccccc32)C1=O (stereo not given),i,91,i,i,i,i
O=c1[nH]c(=O)n(Cc2ccccc2)c2c1C(C(F)(F)F)(C(F)(F)F)N=C(c1ccco1)N2,i,i,i,i,i,i
O=C(c1ccco1)N1CCN(C(=O)c2cnn3c2NC(c2cccs2)CC3C(F)(F)F)CC1 (stereo not given),i,i,i,i,i,i
COc1ccc(S(=O)(=O)Nc2cc(C(C)C)c(O)cc2C)cc1,i,88,i,i,i,i
CCN(CC)CCCN1C(=O)C(=O)/C(=C(/O)c2ccccc2)C1c1cc(OC)ccc1OC (stereo not given),i,i,i,i,nt,nt
Cc1ccc2oc(-c3cccc(NC(=O)c4cc(-n5cnnc5)ccc4Cl)c3)nc2c1,nt,nt,nt,nt,i,i
Cc1ccc(Nc2nc3ccccc3[nH]2)nc1,nt,nt,nt,nt,i,i
COc1cccc(NC(=O)COC(=O)c2cccnc2)c1,i,66.6,i,i,i,i
CC(=O)CSc1nc2ccccc2s1,i,i,i,i,i,i
O=C(NCc1ccco1)C(NS(=O)(=O)c1cccc2nsnc12)c1ccccc1 (stereo not given),i,i,i,i,nt,nt
O=C(Nc1ccccc1N1CCOCC1)C1Cc2ccccc2CN1C(=O)c1ccco1 (stereo not given),i,51.4,67.1,i,i,i
Cc1ccc(S(=O)(=O)N(C)c2ccc(C(=O)O)cc2)cc1,i,i,i,i,nt,nt
CCOC(=O)c1ccc(N2C(=O)CC(N(Cc3ccc4c(c3)OCO4)C(=O)Nc3ccccc3)C2=O)cc1 (stereo not given),i,81.1,89.2,i,i,i
Cc1ccc(-c2nc3cnccn3c2Nc2ccc3c(c2)OCCO3)o1,i,87,72,i,nt,nt
Cc1nc(COC(=O)c2ccc(S(=O)(=O)N3CCCC3)cc2)cs1,i,i,90.2,i,i,i
CN1CCN(S(=O)(=O)c2ccc(SCCOc3ccccc3)nc2)CC1,i,51,i,i,i,i
Cc1ccc2[nH]c(=O)c(C(c3nnnn3CC3CCCO3)N3CCc4ccccc4C3)cc2c1 (stereo not given),i,i,i,i,i,i
Cc1cccc(C(=O)NCc2nnc(SCC(=O)N3CCN(c4ccccc4)CC3)n2C)c1,nt,nt,nt,nt,i,i
COc1ccc2c(c1OC)C(=O)OC2CC(=O)c1ccc(N(C)C)cc1 (stereo not given),i,i,i,i,nt,nt
COc1ccccc1-c1nnc(SC2CCc3ccccc3NC2=O)s1 (stereo not given),nt,nt,nt,nt,i,i
O=C1CC(c2ccccc2)c2ccc(O)cc2O1 (stereo not given),i,i,54,i,i,i
O=C(Nc1cccc(-c2nnc(-c3ccccc3)o2)c1)c1ccc(Br)o1,i,i,69,i,i,i
CCOc1c(OC)ccc2c3c(c(=O)oc12)CCCC3,i,75.9,i,2.6,i,i
